About 83,000 compounds went through this panel and 20% of them were active in at least one assay; those are over-represented in the sample as a whole.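 Note: values are percent growth. 100 is the growth of untreated cells, values between 100 and 0 indicate rising inhibition; between -100 and 0 indicates cell death.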 Calls of active or inactive are those of the source. How the source made its calls: active means growth percent below 10; inactive means the rest.
What was measured:
Test in all cases: NCI-60 one-dose screen, 48 h (100 = growth as untreated, 0 = no growth, -100 = all killed)
Details in all cases: 10 µM unless noted
HCT-15 colon = tested on: HCT-15 colon
HT29 colon = tested on: HT29 colon
SNB-75 CNS = tested on: SNB-75 CNS
SNB-19 CNS = tested on: SNB-19 CNS
PC-3 prostate = tested on: PC-3 prostate
SK-MEL-5 melanoma = tested on: SK-MEL-5 melanoma
UACC-62 melanoma = tested on: UACC-62 melanoma
LOX IMVI melanoma = tested on: LOX IMVI melanoma
SK-MEL-28 melanoma = tested on: SK-MEL-28 melanoma
U251 CNS = tested on: U251 CNS

Measured: growth

CN1CCN(Cc2ccc(NC(=O)c3cncc(C#Cc4cnn5ccccc45)c3)cc2C(F)(F)F)CC1
active: HCT-15 colon 0.133% | HT29 colon 4.53% | SNB-19 CNS 5.8% | PC-3 prostate -4.22% | LOX IMVI melanoma -39.6%
inactive: SNB-75 CNS 13.6% | SK-MEL-5 melanoma 14.9% | UACC-62 melanoma 13.8% | SK-MEL-28 melanoma 25%

Cc1[nH]c(C(=O)Nc2cccc(OC3CCNCC3)c2)c(Cl)c1Cl
inactive: HCT-15 colon 51% | SNB-75 CNS 82.3% | SNB-19 CNS 74.6% | PC-3 prostate 62.9% | SK-MEL-5 melanoma 85.5% | LOX IMVI melanoma 40.9%
active: HT29 colon -36.2% | UACC-62 melanoma -55.7% | SK-MEL-28 melanoma -63.5%

C=C1C(=O)O[C@H]2[C@H]1CC/C(COC(=O)c1cc3cc(F)ccc3[nH]1)=C\CC[C@@]1(C)O[C@@H]21
active: HCT-15 colon -59.8% | HT29 colon -53.6% | SNB-75 CNS -35.3% | SNB-19 CNS -10.2% | U251 CNS -86% | SK-MEL-5 melanoma -94.5% | UACC-62 melanoma -71.9% | LOX IMVI melanoma -87.2% | SK-MEL-28 melanoma -77.4%

COc1ccc(-c2ccc(-c3ccc(C(=N)N)cn3)s2)cc1
inactive: HCT-15 colon 19.9% | HT29 colon 16.1% | SNB-75 CNS 105% | SNB-19 CNS 88.6% | PC-3 prostate 65.5% | SK-MEL-5 melanoma 85% | UACC-62 melanoma 101% | LOX IMVI melanoma 55% | SK-MEL-28 melanoma 109%

COc1cc(C(=O)/C=C/c2ccc(N3CCN(C)CC3)cc2)cc(OC)c1OC
inactive: HCT-15 colon 92.5% | HT29 colon 94.7% | SNB-75 CNS 82.2% | SNB-19 CNS 95.3% | PC-3 prostate 99.3% | SK-MEL-5 melanoma 103% | UACC-62 melanoma 86.8% | LOX IMVI melanoma 90.4% | SK-MEL-28 melanoma 103%

CN1CCN(Cc2ccc(NC(=O)c3cncc(C#Cc4cncc5[nH]ncc45)c3)cc2C(F)(F)F)CC1
inactive: HCT-15 colon 10.6% | HT29 colon 11.1% | SNB-75 CNS 20% | SNB-19 CNS 45.5% | SK-MEL-5 melanoma 13.2%
active: PC-3 prostate 1.19% | UACC-62 melanoma -49.2% | LOX IMVI melanoma -90% | SK-MEL-28 melanoma -15.2%

CCCCCCCC/C=C\CCCCCCCCOc1ccccc1CC(=O)NCC[N+]1(C)CCCCC1
inactive: HCT-15 colon 102% | SNB-75 CNS 49.3% | SNB-19 CNS 52.6% | U251 CNS 39% | SK-MEL-5 melanoma 86.5% | UACC-62 melanoma 53.8% | LOX IMVI melanoma 75.7% | SK-MEL-28 melanoma 84.2%
active: HT29 colon 9.78%

COc1cc(/C=C2\C(=O)N(c3c(Cl)cccc3Cl)c3ccccc32)cc(OC)c1OCCCCCCn1c2ccccc2c(=O)c2ccccc21
inactive: HCT-15 colon 108% | HT29 colon 103% | SNB-75 CNS 73.6% | SNB-19 CNS 98.4% | PC-3 prostate 87.1% | SK-MEL-5 melanoma 96.1% | UACC-62 melanoma 93.3% | LOX IMVI melanoma 98.4% | SK-MEL-28 melanoma 99%

O=C(c1ccc(Cl)cc1Cl)N1c2ccccc2Sc2ccccc21
inactive: HCT-15 colon 29.6% | HT29 colon 47.5% | SNB-75 CNS 59.6% | SNB-19 CNS 57.3% | PC-3 prostate 44% | SK-MEL-5 melanoma 34.6% | UACC-62 melanoma 43.1% | LOX IMVI melanoma 23.9% | SK-MEL-28 melanoma 65.4%

Cc1ccc(C)c(-n2c(-c3ccc(Br)cc3)csc2=NC(=O)c2ccccc2F)c1
inactive: HCT-15 colon 57.9% | HT29 colon 55.5% | SNB-75 CNS 84.6% | SNB-19 CNS 93.7% | PC-3 prostate 22.7% | SK-MEL-5 melanoma 46.9% | UACC-62 melanoma 60.7% | LOX IMVI melanoma 76.9% | SK-MEL-28 melanoma 96.6%

Cc1ncc(C(=O)Nc2ccc(CN3CCN(C)CC3)c(C(F)(F)F)c2)cc1C#Cc1cnc(N)c2cnccc12
active: HCT-15 colon 6.59% | HT29 colon -43.1% | SNB-75 CNS -90.6% | SK-MEL-5 melanoma -20.8% | UACC-62 melanoma -65.2% | LOX IMVI melanoma -90.1%
inactive: SNB-19 CNS 23.1% | PC-3 prostate 41.7%

S=c1[nH]c2cc(Cl)ccc2o1
inactive: HCT-15 colon 98.6% | HT29 colon 105% | SNB-75 CNS 111% | SNB-19 CNS 102% | PC-3 prostate 88% | SK-MEL-5 melanoma 99% | UACC-62 melanoma 96.6% | LOX IMVI melanoma 103% | SK-MEL-28 melanoma 114%

FC(F)(F)c1[nH]ncc1-c1nc2c(N3CCCCC3)cc3[nH]ncc3c2c2c1CCCC2
active: HCT-15 colon 5.17% | HT29 colon 1.21% | SNB-75 CNS -73.8% | SNB-19 CNS 7.25% | U251 CNS 3.57% | SK-MEL-5 melanoma -68.2% | UACC-62 melanoma -49.9% | LOX IMVI melanoma -68.9% | SK-MEL-28 melanoma -6.99%

O=C(/C=C/C12c3ccccc3C(c3ccccc31)C1C(=O)NC(=O)C12)c1ccc(F)cc1 (centres undefined)
inactive: SNB-19 CNS 10.6% | SK-MEL-5 melanoma 10.8%
active: HCT-15 colon -10.6% | HT29 colon -3.81% | SNB-75 CNS 7.89% | PC-3 prostate 8.91% | UACC-62 melanoma -55.6% | LOX IMVI melanoma -53.9% | SK-MEL-28 melanoma 6.45%

COc1ccc(/C=C/C(=O)c2cc3c(N)c(C(=O)Nc4ccccc4C)sc3nc2C)cc1
inactive: HCT-15 colon 15.2% | PC-3 prostate 25% | SK-MEL-5 melanoma 17.7% | UACC-62 melanoma 16.9% | LOX IMVI melanoma 18.7% | SK-MEL-28 melanoma 51.3%
active: HT29 colon -27.6% | SNB-75 CNS -0.543% | SNB-19 CNS 6.45%

Cc1ncc(C(=O)Nc2ccc(CN3CCN(C)CC3)c(C(F)(F)F)c2)cc1C#Cc1cnc(N)c2ccncc12
active: HCT-15 colon -31.8% | HT29 colon -44.8% | SNB-75 CNS -67.7% | SNB-19 CNS -45.6% | PC-3 prostate -50.6% | SK-MEL-5 melanoma -90.8% | UACC-62 melanoma -83.8% | LOX IMVI melanoma -93.3% | SK-MEL-28 melanoma -81.3%

O=c1ccc2nc(C(F)(F)F)nn(-c3ccccc3)c-2c1
inactive: SNB-75 CNS 86.5% | SNB-19 CNS 93.5% | PC-3 prostate 84.6% | SK-MEL-5 melanoma 32.7% | UACC-62 melanoma 66.4% | SK-MEL-28 melanoma 35.7%
active: HCT-15 colon -79.7% | HT29 colon -64.3% | LOX IMVI melanoma 4.3%

COc1ccc(-c2cn(-c3ccc(Cl)cc3)c(SCC(=O)c3ccc([N+](=O)[O-])cc3)n2)cc1
inactive: HCT-15 colon 92.7% | HT29 colon 89.6% | SNB-75 CNS 39% | SNB-19 CNS 52.3% | PC-3 prostate 73.7% | SK-MEL-5 melanoma 88.2% | UACC-62 melanoma 68.7% | LOX IMVI melanoma 89.1% | SK-MEL-28 melanoma 95.8%

COc1ccc2nc3ccccc3c(NCc3ccccc3)c2c1
inactive: HCT-15 colon 13.1% | SNB-75 CNS 45.5% | SNB-19 CNS 24.2% | PC-3 prostate 28.6% | SK-MEL-5 melanoma 18.8% | UACC-62 melanoma 45.9% | SK-MEL-28 melanoma 49.7%
active: HT29 colon 8.49% | LOX IMVI melanoma -31.1%

COc1cc2oc(-c3cccc(NC(=O)c4ccc5c(c4)OCO5)c3)cc(=O)c2c(OC)c1OC
active: PC-3 prostate -12%
inactive: HCT-15 colon 32.1% | HT29 colon 29.4% | SNB-75 CNS 67.4% | SNB-19 CNS 45.6% | SK-MEL-5 melanoma 16.4% | UACC-62 melanoma 50% | LOX IMVI melanoma 39.5% | SK-MEL-28 melanoma 55.1%

CCCCCn1sc(=O)n(Cc2ccc(CNC(=O)OCc3ccc4c(Cl)cc(Cl)c(O)c4n3)cc2)c1=O
inactive: HCT-15 colon 17.1% | HT29 colon 110% | SNB-75 CNS 82.1% | SNB-19 CNS 48.6% | PC-3 prostate 61.1% | SK-MEL-5 melanoma 48.7% | UACC-62 melanoma 40.4% | LOX IMVI melanoma 51.8%

O=C1/C(=C/c2ccc(Br)cc2)COc2ccc(O)c(O)c21
inactive: SNB-75 CNS 20.4% | SK-MEL-5 melanoma 29.8% | SK-MEL-28 melanoma 22%
active: HCT-15 colon 0.349% | HT29 colon 2.83% | SNB-19 CNS 6.19% | PC-3 prostate -26.3% | UACC-62 melanoma -14.2% | LOX IMVI melanoma -91%

CCSC1=CC(=O)c2ccccc2C1=O
inactive: HCT-15 colon 73% | HT29 colon 105% | SNB-75 CNS 52.8% | SNB-19 CNS 87.6% | U251 CNS 79.1% | SK-MEL-5 melanoma 50.8% | UACC-62 melanoma 59.1% | LOX IMVI melanoma 47.7% | SK-MEL-28 melanoma 36.7%

Cc1nn(-c2ccccc2)c(N2CCCCC2)c1/C=N/NC(=O)Cn1c(=O)sc2ccccc21
inactive: HCT-15 colon 61.3% | HT29 colon 57.3% | SNB-75 CNS 75% | SNB-19 CNS 70.9% | PC-3 prostate 61.7% | SK-MEL-5 melanoma 73.7% | UACC-62 melanoma 64.3% | LOX IMVI melanoma 60.3% | SK-MEL-28 melanoma 114%

O=C1NC(=O)c2c1c1c3ccccc3[nH]c1c1oc3ccc(F)cc3c21
inactive: HCT-15 colon 55.1% | HT29 colon 81.9% | SNB-75 CNS 41.3% | SNB-19 CNS 89.4% | U251 CNS 83.4% | SK-MEL-5 melanoma 53% | UACC-62 melanoma 46.1% | LOX IMVI melanoma 66% | SK-MEL-28 melanoma 90.6%

Cc1ccc(/C=C2\CN(C(=O)C(Cl)Cl)C/C(=C\c3ccc(C)cc3)C2=O)cc1
active: HCT-15 colon -39.2% | HT29 colon -5.72% | SNB-75 CNS -30.2% | SNB-19 CNS -53.7% | U251 CNS -94.9% | SK-MEL-5 melanoma -81.8% | UACC-62 melanoma -67.2% | LOX IMVI melanoma -92.2% | SK-MEL-28 melanoma -56.1%

CCC(CC)(N(CC(=O)O)CC(=O)O)C(CC)(CC)N(CC(=O)O)CC(=O)O
inactive: HCT-15 colon 131% | HT29 colon 89.9% | SNB-75 CNS 108% | SNB-19 CNS 107% | U251 CNS 102% | SK-MEL-5 melanoma 105% | UACC-62 melanoma 102% | LOX IMVI melanoma 98.6% | SK-MEL-28 melanoma 108%

COc1cc(-c2nc3ccc(C)cc3[nH]2)ccc1OCC(=O)N=Nc1c(O)[nH]c2ccc(Cl)cc12
active: HT29 colon -27.6% | SNB-75 CNS -42.1% | SNB-19 CNS 3.43% | LOX IMVI melanoma -96.8% | SK-MEL-28 melanoma 3.39%
inactive: HCT-15 colon 58.8% | PC-3 prostate 11.1% | SK-MEL-5 melanoma 56% | UACC-62 melanoma 19.9%

C=C(C)[C@@H]1CC[C@]2(CO)CC[C@]3(C)[C@H](CC[C@@H]4[C@@]5(C)CCC(NCCc6ccc(O)cc6)C(C)(C)[C@@H]5CC[C@]43C)[C@@H]12 (some centres undefined)
active: HCT-15 colon -92.8% | HT29 colon -87.9% | SNB-75 CNS -86.7% | SNB-19 CNS -82.1% | PC-3 prostate -84.2% | SK-MEL-5 melanoma -95.4% | UACC-62 melanoma -89.3% | LOX IMVI melanoma -96.8% | SK-MEL-28 melanoma -88.8%

From PubChem BioAssay (NCI)
